# Pf growth 48h: P. falciparum growth inhibition at 48 hours (one generation); hit rate 5.9% among 310,000; Potency, µM (titrated, usually from 28.7 µM), for the others: top-dose activity change, negative = inhibition, most hits filed as inhibitors; P. falciparum luciferase growth in erythrocytes, 48 h; AID 504832; further: on the % scale 0 is the no-effect control and ±100 the full control effect
#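 Erythrocytes infected with P. falciparum carrying an integrated firefly luciferase reporter (2% hematocrit, 0.1% parasitemia final) were exposed to compounds in RPMI 1640 with 0.5% Albumax at 37 C, 5% CO2. Growth inhibition was scored as reduced luminescence.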
# NS1 function inh: inhibitors of influenza NS1 protein function | Potency, µM (doses to about 46.1 µM), inactives show top-dose activity, positive = more growth | hit rate 0.4% among 270,000 | AID 2326; calls by dose curve; further: actives are rising curves; nearly all actives have a fitted effect of over 50% in size
#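 Growth recovery, yeast-based: influenza A NS1 expressed in S. cerevisiae causes slow growth, and suppressors are detected by OD600. The parent strain without NS1 is used as positive control.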
# SARS PLP yeast: inhibitors of SARS-CoV papain-like protease in yeast. S. cerevisiae expressing SARS-CoV PLpro, growth rescue. Potency, µM (titrated, usually from 32.9 µM), without a hit: top-dose activity, positive = growth rescue, hits mostly activators. hit rate 0.19% among 330,000. AID 485353; calls by dose curve; further: 0% is about no effect; nearly all actives have a fitted effect of over 55% in size
# RE007 growth inh: less growth of the S. pombe RE007 Vpr strain. S. pombe RE007 Vpr strain, BacTiter-Glo ATP luminescence, 24 h. Potency, µM (highest dose often 92.2 µM), for inactives: at the highest dose activity change, negative = less growth, actives largely listed as inhibitors. hit rate 0.21% among 360,000; active means well fitted falling curve with a large enough effect; inconclusive means small, poorly fitted or top-dose-only effect; inactive means no such curve, though single readings can be large or run the other way; further: on the % scale 0 is the no-effect control and ±100 the full control effect; nearly all actives have a fitted effect of over 50% in size
#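 Fission yeast RE007 carrying one integrated HIV-1 vpr copy, seeded at OD 0.01 in PMG+AL medium with 23 nL pinned compound. Grown 24 h at 30 degrees; viability read by BacTiter-Glo luminescence after 5 min.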
# Pf growth 96h: inhibits malaria parasite growth, 96 h. P. falciparum luciferase reporter growth, 96 h. hit rate 6.9% among 320,000. AID 504834. Potency, µM (titrated, usually from 28.7 µM), without a hit: at the highest dose activity change, negative = inhibition, actives largely listed as inhibitors; further: on the % scale 0 is the no-effect control and ±100 the full control effect
#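 Delayed-death screen, second-generation endpoint: infected erythrocytes, 2% hematocrit, 0.05% parasitemia final; 96 hours at 37 C, 5% CO2; luciferase detection reagent; luminescence decrease equals reduced growth.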
# Active calls of the source: *; ? = inconclusive; nt = no result given; [ ] = dose if it differs, or a comment. Compounds with a hit are over-represented: about 9.5% of the library has one in this group of screens. Unless noted, the call rests on the fitted dose curve; in most records, active means well fitted inhibition curve with a large enough effect; inconclusive means small, poorly fitted or top-dose-only effect, or another doubt; inactive means no such curve, though single readings can be large or run the other way. Potency means the concentration at half of the fitted maximal effect.
SMILES,Pf growth 48h,NS1 function inh,SARS PLP yeast,RE007 growth inh,Pf growth 96h
O=C(CSc1ncnc2nc[nH]c12)c1ccc2ccccc2c1,22%,-6%,-18%,1%,5.2µM*
COc1ccc(F)cc1-c1cc(C(=O)Nc2cccnc2)[nH]n1,nt,nt,nt,-9%,nt
CC(=O)[C@@]1(O)CC[C@H]2[C@H]3C[C@@H](C)C4=CC(=O)C=C[C@]4(C)[C@@]3(F)[C@@H](O)C[C@]21C,-18%[12.8 µM],nt,nt,nt,?
COc1ccc(C)cc1S(=O)(=O)N1CCN(C(=O)c2ncoc2-c2cccc(C)c2)CC1,1%,-1%,4%,-17%,0.93µM*
CCc1ccc(NC(=O)c2cnn3ccccc23)cc1,nt,-11%,-6%,-1%,1.2µM*
CN(C)CCn1c(SCc2ccccc2C#N)nc2c(sc3ccccc32)c1=O,?,-5%,-3%,-17%,6.6µM*
COc1ccc(C2C(C#N)=C(N)N(N(C)C)C3=C2C(=O)CCC3)cc1 (stereo unspecified),-1%,3%,0%,0%,2.3µM*
COC(=O)c1cc2occc2n1CC(=O)Nc1ccc(OC)c(OC)c1OC,nt,4%,9%,16%,135%
CCOC(=O)CSc1nc2c(sc(=S)n2-c2ccccc2OC)c(=O)n1-c1ccccc1OC,12µM*,20%,1%,0%,11%
CCc1noc(C)c1C(=O)Nc1ccc(C)c(S(=O)(=O)N2CCCCCC2)c1,10µM*,nt,9%,-14%,?
O=C(Oc1c(Cl)cc(Cl)c2ccccc12)N1CCCCC1,nt,11%,-21%,11%,12µM*
CCOc1ccc(OCCNC(=O)c2cc(C3CC3)nc3c2cnn3C(C)C)cc1,10µM*,nt,-3%,12%,?
c1c2c(cc3sc(N4CCCCC4)nc13)OCO2,287%,-32%,-7%,45µM*,51%
COc1ccc(OC)c(S(=O)(=O)N2CCC(C(=O)NCCC3=CCCCC3)CC2)c1,13µM*,-2%,-27%,-1%,-19%
COc1nc(Nc2ccc(OC)c(Cl)c2)nc(OC)n1,8.3µM*,-6%,1%,-5%,-16%
Cc1onc(-c2c(Cl)cccc2Cl)c1COC(=O)c1ccc(Cl)cc1,?,3%,-1%,0%,13µM*
O=C(CSc1ncccn1)N1CCC(Cc2ccccc2)CC1,-17%,nt,2%,3%,-23%
O=C(C1CCN(S(=O)(=O)c2ccc(F)cc2)CC1)N1CCCC(C(F)(F)F)C1 (stereo unspecified),0%,nt,4%,4%,?
C[N+](C)(C)CCC(=O)c1cccc2ccccc12,nt,-31%,nt,nt,nt
CCCCOc1cccc(C(=O)Nc2ccc(NC(=O)c3cccs3)cc2)c1,0%,12%,1%,6%,4.7µM*
CCc1ccc(-c2cc(C)no2)cc1S(=O)(=O)N1CCN(c2ccccc2F)CC1,?,5%,-3%,-10%,-29%
COc1ccc(CN2CCN(C(=O)C3CCN(C(=O)Nc4ccccc4)CC3)CC2)cc1OC,nt,nt,3%,0%,nt
Cc1sc2nc(N3CCOCC3)[nH]c(=O)c2c1-c1ccccc1,-1%,-1%,6%,1%,-27%
CC(NC(=O)Nc1ccc([N+](=O)[O-])cc1)C(c1ccccc1)N1CCOCC1 (stereo unspecified),?,nt,0%,5%,?
S=C1SCN(Cc2ccccc2)CN1Cc1ccccc1,?,-66%,-12%,6%,6%
SMILES,Pf growth 48h,NS1 function inh,SARS PLP yeast,RE007 growth inh,Pf growth 96h
COc1ccc2c(c1)C(=O)N(c1ccccc1OC)C(=O)C2(C)C,nt,-16%,2%,-2%,46%
O=C1CN(S(=O)(=O)c2ccc([N+](=O)[O-])cc2)CC(=O)N1,41%,5%,2%,-5%,12µM*
COc1cc(OC)c(C(=O)OC(C)C(=O)Nc2cccc(C(F)(F)F)c2)cc1OC (stereo unspecified),?,8%,17%,-17%,9.3µM*
O=C1NC[C@@H](CCCCN2CCN(CCC3CCCCC3)C(=O)C2=O)N(CCC2CCCCC2)C1=O,nt,nt,nt,14%,nt
CCCCn1c(CCc2ccccc2)nc2cc3[nH]c(=O)c(C(C)C)nc3cc21,3.7µM*,?,-1%,7%,2.6µM*
O=C(Cc1ccc2c(c1)OCCO2)Nc1ccc(Cl)c(S(=O)(=O)N2CCOCC2)c1,?,nt,-19%,-7%,9.3µM*
O=C(CC1C(=O)NCCN1C(=O)c1ccccc1)Nc1cc(Cl)ccc1Cl (stereo unspecified),78%,8%,?,5%,23%
CC(C)(C)c1cc[n+](C2=C([O-])c3ccccc3C(=O)/C2=N\S(=O)(=O)c2ccccc2)cc1,3.7µM*,-3%,-2%,0%,4.1µM*
CNc1nc(Nc2ccc(C(=O)OC)cc2)c2sccc2n1,nt,nt,nt,-28%,nt
Cc1cc(=O)oc2cc(OCC(=O)NC3(C#N)CCCCC3)c(Cl)cc12,1%,nt,-5%,6%,-2%
CN(C)N1C(N)=C(C#N)C(c2ccsc2)C2=C1CCCC2=O (stereo unspecified),?,22%,-17%,-2%,9.3µM*
NS(=O)(=O)c1ccc(N/N=C/c2ccncc2)cc1,6.6µM*,9%,-1%,81%,?
O=C(O)CSc1ncnc2nc[nH]c12,nt,1%,5%,-19%,-19%
C=CCn1c(SCC(=O)Nc2ccccc2OC)nc2c([nH]c3ccccc32)c1=O,?,5%,-2%,-4%,4.1µM*
NC1=C(Br)C(=O)c2ccccc2C1=O,2.6µM*,-49%,-6%,11µM*,1µM*
Cc1ccc(N(CC(=O)NC(C)(C)C)C(=O)CNC(=O)c2cccs2)c(C)c1,8.3µM*,2%,0%,21%,20%
COc1ccc(CCNC(=O)C(=O)NCC2OCCN2S(=O)(=O)c2cccs2)cc1 (stereo unspecified),-2%,0%,-3%,-7%,-11%
Cc1csc(CN(C)C(=O)CC2C(=O)NCCN2Cc2ccc(F)cc2Cl)n1 (stereo unspecified),2%,7%,2%,-6%,75%
Cc1ccc2c(cnn2C(=O)CCC(=O)NC2CCCCC2)c1,-13%,2%,-2%,-1%,?
Cc1ccccc1NC(=S)NCC1CCN(C(C)c2ccccc2)C1 (stereo unspecified),8%,nt,2%,-12%,0%
CCOc1cc(/C=N/NC(=O)c2ccc(=O)n(C)c2)ccc1O,21%,-4%,-1%,7%,3.3µM*
Cc1csc(CN(C)C(=O)CC2C(=O)NCCN2Cc2ccc(Cl)c(F)c2)n1 (stereo unspecified),-10%,23%,-3%,-9%,9.3µM*
CCN1C[C@@H]2[C@@H]3C(=O)N(C)C(=O)[C@@H]3[C@](CC)(C1=O)N2C(=O)c1ccc(C)cc1,nt,nt,nt,3%,nt
CN(C(=O)CN1C(=O)C2C3CC(C(Br)C3Br)C2C1=O)C1CCCCC1 (stereo unspecified),5.9µM*,-8%,-3%,-1%,1%
CS(=O)(=O)c1ccc(NC(=O)c2cccc(S(=O)(=O)N3CCN(Cc4ccccc4)CC3)c2)cc1,?,4%,2%,-2%,9.3µM*
